In PubChem BioAssay AID2546 (National Center for Advancing Translational Sciences (NCATS), 2010):
Screen size: about 310,000 compounds; about 11,000 (3.5%) were called active. Not shown: some 8% with an inconclusive outcome. The sample holds actives, similar compounds and a random draw of the others, so the mix is not that of the screen. Calls come from the whole dose curve; as a rule, active = well fitted inhibition curve with a large enough effect; inconclusive = small, poorly fitted or top-dose-only effect, or effect the other way; inactive = flat fitted curve, though single readings scatter.

Test: VP16 counterscreen qHTS for inhibitors of ROR gamma transcriptional activity;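 note: Gal4-VP16 expression switched on by copper sulfate through the metallothionein promoter; nearly all actives have a fitted effect of over 50% in size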
Conditions: Drosophila S2 Gal4-VP16 UAS-luciferase, luminescence, 20 h; series mostly up to 53.6 µM; activity, negative = inhibition: at the top concentration
% is set by controls: 0 for no effect and ±100 for the full control effect; potency is the fitted concentration of half-maximal effect.

SMILES	activity, negative = inhibition	Potency
CCc1ccc(/C=N/NC(=O)c2ccc(OC3CCCC3)cc2)s1		11.2 µM (active)
COc1ccc(C(=O)NC(=S)Nc2ccc(Cl)cn2)cc1OC		12.6 µM (active)
O=C(c1ccccc1)N1CCC(CC2CC(c3ccc(Cl)cc3)=NO2)(C(=O)NCC2CCCCC2)CC1 (stereo unspecified)	11.9% (inactive)	
CCCN(CC1COc2ccccc2O1)C(=S)Nc1ccc(C)cc1 (stereo unspecified)		12.6 µM (active)
O=C(COC(=O)CCCSc1nc2ccccc2[nH]1)Nc1ccc(Oc2ccccc2)cc1	-5.22% (inactive)	
COc1cc(/C=N/Nc2nn3cnnc3c3ccccc23)cc(OC)c1OC	-27% (inactive)	
O=C(CSCc1ccccc1)N1CCc2ccccc21	-18% (inactive)	
CCOCCCN1C(=O)C2C(C(=O)Nc3ccc(OCC)cc3)C3C=CC2(O3)C1C(=O)NC1CCCCC1 (stereo unspecified)	-1.17% (inactive)	
CC1(C)C(c2cccs2)=[N+]([O-])C2(CCCCC2=O)N1O (stereo unspecified)	0% (inactive)	
CN(C)c1ccc(/C=C/C(=O)c2ccc(O)cc2)cc1[N+](=O)[O-]		5.01 µM (active)
FC(F)(F)Oc1ccc(NC(=S)NCc2ccccc2)cc1		11.2 µM (active)
CCNC(=O)CCc1nc(-c2ccc(C)cc2)no1	4.81% (inactive)	
CN(C)S(=O)(=O)c1ccc(Oc2ccc(S(=O)(=O)N(C)C)cc2)cc1		3.16 µM (active)
Cc1c(CNCCc2ccccc2)c(C(=O)O)c(C)n1-c1ccccc1	20.5% (inactive)	
CCNC(=O)CCc1nc(-c2ccc(C(C)(C)C)cc2)no1		2.51 µM (active)
Cc1ccccc1N/C(SCc1ccc(Cl)cc1)=C(/C#N)C(N)=O	-0.144% (inactive)	
Cc1cc(F)ccc1NC(=S)NCCc1ccccc1		5.62 µM (active)
O=C(CCC(=O)N/N=C/c1ccc(Br)o1)N/N=C/c1ccc(Br)o1	-5.41% (inactive)	
COc1cccc2sc(NNC(=O)c3nc4ccccc4s3)nc12		2 µM (active)
CC(=O)Nc1ccc(S(=O)(=O)N(C)c2nc3ccccc3nc2Cl)cc1	11.5% (inactive)	
CCOC(=O)N1CCN(S(=O)(=O)c2ccc(Br)cc2)CC1	2.58% (inactive)	
O=c1onc(-c2c(F)cccc2F)n1-c1ccccc1Cl	3.94% (inactive)	

SMILES	activity, negative = inhibition	Potency
Cc1cc(O)c(C(=O)/C=C/c2c(F)c(F)c(F)c(F)c2F)c(=O)o1	-1.97% (inactive)	
Cc1ccc2oc(C(=O)N3CCN(C)C[C@@H]3C(C)C)c(C)c2c1	20.7% (inactive)	
CC(C)(C)c1ccc(Oc2ccc(N)cc2)cc1		7.08 µM (active)
CC1(C)Cc2c(cnn2-c2cccc(F)c2)C(NC(=O)c2cc[n+]([O-])cc2)C1 (stereo unspecified)	-7.81% (inactive)	
O=C(N/N=C/c1cccc([N+](=O)[O-])c1)c1ccncc1	-2.67% (inactive)	
O=C(NNS(=O)(=O)c1ccc([N+](=O)[O-])cc1)C1CCCCC1	-5.42% (inactive)	
Cc1ccc(OC(=O)c2cc3ccccc3o2)cc1	-4.47% (inactive)	
C/C(=N\NC(=O)Cc1ccc(Br)cc1)c1cccnc1	-5.69% (inactive)	
COc1cccc(NC(=O)N2C3CCCC2CC(NC(C)=O)C3)c1 (stereo unspecified)	0.59% (inactive)	
Cn1c(=O)c(=O)n(C)c2cc(S(=O)(=O)CCC(=O)N3CCCCC3)ccc21	-5.3% (inactive)	
COc1ccccc1C(=O)N/C(=C/c1ccco1)C(=O)Nc1ccc(C(=O)O)cc1	2.53% (inactive)	
C/C(=N\Nc1nncc2ccccc12)c1ccc(Cl)c([N+](=O)[O-])c1	-10.6% (inactive)	
Fc1ccc(CSc2nnc(-c3cc4c(s3)-c3ccccc3CC4)o2)cc1	-1.37% (inactive)	
O=C(N/N=C\C1CC=CCC1)c1ccc(Br)o1 (stereo unspecified)	-10.9% (inactive)	
Cc1cccc(OCc2ccc(C(=O)Nc3ccc(F)cc3)cc2)c1	-0.168% (inactive)	
COCCNC(=O)c1ccc(Cn2c(SCC(=O)NCC3CCCO3)nc3ccc(Br)cc3c2=O)cc1 (stereo unspecified)	-8.04% (inactive)	
Cc1cc(C)c(SCCc2ccncc2)c(C)c1		11.2 µM (active)
COc1ccc2cc(S(=O)(=O)Nc3ccccn3)ccc2c1	-11% (inactive)	
CCOc1ccc(NC(=O)c2nc(SCC)ncc2Cl)cc1	-3.47% (inactive)	
CCOc1ccc(C(=O)NC(=S)Nc2ccc(NC(=O)C(C)C)cc2)cc1[N+](=O)[O-]	2.81% (inactive)	
CCCC(=O)N(CCc1ccccc1)Cc1nc2ccccc2c(=O)[nH]1	-2.29% (inactive)	
NC(=O)c1cc(S(=O)(=O)N2CCCC2)ccc1OCc1ccc(F)cc1	3.21% (inactive)	

SMILES	activity, negative = inhibition	Potency
O=C(c1ccccc1)N1CCN(C(=O)c2cc3nc(-c4ccccc4)cc(C(F)(F)F)n3n2)CC1	-8.68% (inactive)	
Cc1cc(SCc2c(F)cccc2Cl)nc(=O)[nH]1	2.98% (inactive)	
O=C(NCc1ccncc1)NC12CC3CC(CC(C3)C1)C2	3% (inactive)	
c1csc(-c2nc(-c3ccncc3)no2)c1	-4.55% (inactive)	
S=c1[nH]nc(-c2ccco2)n1/N=C/c1ccccc1	0.747% (inactive)	
CCOC(=O)C1CCCN(S(=O)(=O)c2ccc(-n3cnnn3)c(C)c2)C1 (stereo unspecified)	13.5% (inactive)	
O=C(Cn1c(NCCO)nc2ccccc21)c1ccc(Cl)cc1Cl	-4.09% (inactive)	
COc1ccc(-c2nc(-c3ccccc3)no2)c(OC)c1		4.47 µM (active)
Cc1cc(C(=O)NC2CCCc3c2cnn3-c2cccc(C)c2C)c(C)o1 (stereo unspecified)	-96.4% (inactive)	
COc1ccc(C(=O)Nc2ccccc2C(=O)N2CCN(c3ccccc3)CC2)cc1	-9.17% (inactive)	
COc1ccc(C(=O)NC(=S)NNC(=O)c2c(-c3ccccc3)noc2C)cc1		5.62 µM (active)
CSCCC(NC(=O)c1cc([N+](=O)[O-])cc([N+](=O)[O-])c1)c1nc2ccccc2[nH]1 (stereo unspecified)		25.1 µM (active)
O=C(CN(CC1CCCO1)C(=O)CNS(=O)(=O)c1ccc(Cl)cc1)NCc1ccccc1 (stereo unspecified)	-2.89% (inactive)	
CCOC(=O)CN/C=C(\C#N)c1ccc(F)cc1	-4.69% [at 10 µM] (inactive)	
COc1nc(-c2ccc(Cl)cc2)ccc1-c1noc(-c2cccs2)n1	-2.8% (inactive)	
O=C(C1CC(=O)N(C2CCCCC2)C1)N1CCN(c2ccccc2)CC1 (stereo unspecified)	5.4% (inactive)	
Cc1ccc(CN2CCC(n3nccc3NC(=O)CCCc3ccccc3)CC2)o1	-18.3% (inactive)	
CC1CCN(S(=O)(=O)c2ccc3c(ccn3CC(=O)O)c2)CC1	0.253% (inactive)	
COc1ccc(C(=O)COC(=O)Cn2cnc3c2c(=O)n(C)c(=O)n3C)c(OC)c1	0.743% (inactive)	
COC(=O)CN1C(=O)[C@H]2[C@@H](/C=C/c3ccccc3)N3C(=O)CN(CC4CC4)C(=O)[C@@]3(Cc3ccccc3)[C@H]2C1=O	3.02% (inactive)	
COCc1ccc(CN2CCC(Oc3ccc(C(=O)NCc4ccccn4)cc3)CC2)o1	1.21% (inactive)	
COc1ccc(CCNC(=O)CN2C(=O)CCSc3ccccc32)c(OC)c1	3.66% (inactive)	

SMILES	activity, negative = inhibition	Potency
CCC(=O)c1cn(CCOc2ccccc2OC)c2ccccc12	-8.86% (inactive)	
COC(=O)c1ccc(N2CCOCC2)c(NC(=O)c2ccc(Br)o2)c1	-9.5% (inactive)	
COc1ccc(N)c(OC)c1	-2.22% (inactive)	
C[C@@H](NC(=O)OC(C)(C)C)c1nnc(S(=O)(=O)Cc2ccccc2)o1		4.47 µM (active)
O=C(NCCOCc1ccc(Cl)cc1)c1ncn[nH]1	2.55% (inactive)	
Cc1c(C(=O)N/N=C/c2ccccc2)[nH]c2c([N+](=O)[O-])cccc12	2.4% (inactive)	
Cc1cccc(/C(N)=N/OC(=O)c2ccccc2Cl)c1		5.01 µM (active)
CCn1c(CC(=O)Nc2ccccc2C)nnc1SCC(=O)NC1=NCCS1	1.12% (inactive)	
COC(=O)c1cccc(N(CC(=O)NCC2CCCO2)C(=O)CCC(=O)Nc2cc(C)on2)c1 (stereo unspecified)	3.36% (inactive)	
O=C(CN(Cc1ccc(Br)cc1)S(=O)(=O)c1ccccc1)NCc1ccncc1	-8.26% (inactive)	
O=C1C(=O)N(CCN2CCOCC2)C(c2cccc(Cl)c2)/C1=C(/O)c1ccc2c(c1)OCO2 (stereo unspecified)	6.2% (inactive)	
C=CCCN(C(Cc1ccccc1)C(=O)OC)S(=O)(=O)c1cc(Br)ccc1Br (stereo unspecified)	-1.68% (inactive)	
O=C(CSc1cccc2cccnc12)N/N=C/c1cccnc1		20 µM (active)
COc1ccc2[nH]c(C(=O)N/N=C/c3cc(OC)c(OC)c(OC)c3)cc2c1	-4.9% (inactive)	
CCn1nc(NC(=O)c2ccco2)c2cc3ccc(C)cc3nc21	-2.31% (inactive)	
COc1cccc(/C=N/Nc2ccc(Cl)nn2)c1	-15.1% (inactive)	
COc1ccc(CCNC(=O)C(=O)NCC2OCCN2S(=O)(=O)c2ccc(OC)c(C)c2)cc1 (stereo unspecified)	-8.13% (inactive)	
COc1ccc(CNC(=O)Cc2ccc(-c3ccccc3)cc2)cc1OC	10.3% (inactive)	
COc1ccc(CCN2CC(C(=O)NCCN3CCNC3=O)CCC2=O)cc1 (stereo unspecified)	-15.9% (inactive)	
Cc1cccc(-c2nc(CS(=O)CC(=O)NC(C)CCc3ccccc3)c(C)o2)c1 (stereo unspecified)	3.03% (inactive)	
COc1ccc(/C=N/NC(=O)c2ccc3c(c2)OCCO3)c(OC)c1	0.751% (inactive)	
COc1ccc(C(C(=O)NC2CCCCC2)N(C(=O)c2snc(C(N)=O)c2N)c2ccccc2OC)cc1 (stereo unspecified)	3.53% (inactive)	

SMILES	activity, negative = inhibition	Potency
Brc1ccc(-c2noc(-c3ccccc3)n2)o1	-15.6% (inactive)	
CN(C)CCCN(C(=O)c1ccc(S(=O)(=O)N2CCCCCC2)cc1)c1nc2ccc(Br)cc2s1		17.8 µM (active)
O=C(Cc1c(Cl)cccc1Cl)NC1CC1	-0.236% (inactive)	
Cc1cccc(NC(=O)c2sc3nc(N4CCOCC4)c4c(c3c2N)CCCC4)c1	-11% (inactive)	
CC(=O)Nc1ccc(S(=O)(=O)NNC(=O)CCc2ccccc2)cc1	2.51% (inactive)	
CCOC(=O)Cc1csc(NC(=O)CSc2nc(C)cc(=O)[nH]2)n1	6.99% (inactive)	
CCOc1ccc2nc(Nc3nc4ccc(NC(C)=O)cc4s3)sc2c1		7.08 µM (active)
COc1cc(/C=N/NC(=O)c2ccoc2C)ccc1OCCN1CCCCC1	-3.7% (inactive)	
CCOC(=O)c1csc(CCNC(=O)c2oc3c(Cl)cc(C)cc3c2C)n1	-0.695% (inactive)	
Cc1ccn2c(c1)nc(=O)c1cc(S(=O)(=O)N3CCC(C)CC3)ccc12	-1.64% (inactive)	
C/C=C/C=N/NC(=O)c1ccncc1	-9.63% (inactive)	
COc1ccccc1NC(=S)N1CCN(C(c2ccccc2)c2ccccc2)CC1		20 µM (active)
NS(=O)(=O)c1ccccc1NC(=O)c1c(O)c2ccccc2[nH]c1=O	-8.36% (inactive)	
CC(C)(C)NC(=O)NC(=O)COC(=O)C1c2ccccc2Oc2ccccc21	-9.04% (inactive)	
Cc1cccc(N2CCN(C(=O)CN(C)S(=O)(=O)c3ccc4c(c3)CCC(=O)N4)CC2)c1C	-6.16% (inactive)	
CC(CC(=O)N1CCN(c2ccccc2)CC1)c1ccccc1 (stereo unspecified)	-3.11% (inactive)	
Cc1ccc2nc(N(CCN(C)C)C(=O)C3=COCCO3)sc2c1	19.1% (inactive)	
CC(=O)/C(=N\Nc1ccc(Cl)cc1Cl)Sc1cccc2cccnc12		5.01 µM (active)
